The test system of experiment [1] is TRPC4 beta (transient receptor potential cation channel C4), mouse. Briefly: TRPC4 cation channel opening, retest – cell-based, Fluo4 calcium, HEK293 TRPC4beta/mu-opioid, duplicates, 10 µM, confirmation (AID 2426;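 active = fluorescence ratio normalized to control raised more than 50% in primary screen plus both repeat runs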;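 for activation: percent rise of integrated ratio over buffer wells lacking compound which define 0%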). To be noted: Fluo4 calcium fluorescence, at 10 µM; stronger effect = higher value.
Experiment [2] deals with transient receptor potential cation channel C4 beta (TRPC4), mouse. Briefly: TRPC4 cation channel opening, second retest – cell-based, second round, Fluo4, HEK293 TRPC4beta/mu-opioid, 1 µM, confirmation (AID 2461;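 active = primary screen active and over 50% activation in each of two duplicate runs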). To be noted: Fluo4 calcium fluorescence, at 1 µM; stronger effect = higher value.
Experiment [3] relates to TRPC4 (transient receptor potential cation channel C4 beta), mouse. Briefly: potentiation of DAMGO EC20 TRPC4 response – cell-based, second round, Fluo-4, HEK293 TRPC4beta/mu-opioid, 1 µM, confirmation (AID 2554;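 active = primary screen hit whose fluorescence ratio, in both repeats, exceeds the weak agonist control mean by 3 SD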). To be noted: DAMGO EC20, Fluo-4 calcium flux, at 1 µM; stronger effect = higher value. Background: Calcium assays in cells follow changes in intracellular calcium, usually with a dye or a luminescent sensor.

Experiment [4] has as its system TRPC4 beta (transient receptor potential cation channel C4), mouse. Briefly: potentiation of DAMGO EC20 TRPC4 response – cell-based, Fluo-4, HEK293 TRPC4beta/mu-opioid, confirmation (AID 2555;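 active = primary screen hit whose calcium fluorescence ratio, in both repeats, exceeds the weak agonist control mean by 3 SD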). To be noted: DAMGO EC20, Fluo-4 calcium flux, at 10 µM; stronger effect = higher value.
The target of experiment [5] is Short transient receptor potential channel 4 (Mus musculus) (UniProt Q9QUQ5). Briefly: blockers of DAMGO-evoked TRPC4 calcium flux – cell-based, Fluo4, HEK293 TRPC4beta/mu-opioid, confirmation (AID 2636;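 active = calcium signal cut by more than 3 SD below the full-agonist control yet still positive, in both repeats and the earlier primary screen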). To be noted: at 10 µM; stronger effect = higher value.
Sequence of Short transient receptor potential channel 4 (Mus musculus) (Q9QUQ5 whole entry, looked up): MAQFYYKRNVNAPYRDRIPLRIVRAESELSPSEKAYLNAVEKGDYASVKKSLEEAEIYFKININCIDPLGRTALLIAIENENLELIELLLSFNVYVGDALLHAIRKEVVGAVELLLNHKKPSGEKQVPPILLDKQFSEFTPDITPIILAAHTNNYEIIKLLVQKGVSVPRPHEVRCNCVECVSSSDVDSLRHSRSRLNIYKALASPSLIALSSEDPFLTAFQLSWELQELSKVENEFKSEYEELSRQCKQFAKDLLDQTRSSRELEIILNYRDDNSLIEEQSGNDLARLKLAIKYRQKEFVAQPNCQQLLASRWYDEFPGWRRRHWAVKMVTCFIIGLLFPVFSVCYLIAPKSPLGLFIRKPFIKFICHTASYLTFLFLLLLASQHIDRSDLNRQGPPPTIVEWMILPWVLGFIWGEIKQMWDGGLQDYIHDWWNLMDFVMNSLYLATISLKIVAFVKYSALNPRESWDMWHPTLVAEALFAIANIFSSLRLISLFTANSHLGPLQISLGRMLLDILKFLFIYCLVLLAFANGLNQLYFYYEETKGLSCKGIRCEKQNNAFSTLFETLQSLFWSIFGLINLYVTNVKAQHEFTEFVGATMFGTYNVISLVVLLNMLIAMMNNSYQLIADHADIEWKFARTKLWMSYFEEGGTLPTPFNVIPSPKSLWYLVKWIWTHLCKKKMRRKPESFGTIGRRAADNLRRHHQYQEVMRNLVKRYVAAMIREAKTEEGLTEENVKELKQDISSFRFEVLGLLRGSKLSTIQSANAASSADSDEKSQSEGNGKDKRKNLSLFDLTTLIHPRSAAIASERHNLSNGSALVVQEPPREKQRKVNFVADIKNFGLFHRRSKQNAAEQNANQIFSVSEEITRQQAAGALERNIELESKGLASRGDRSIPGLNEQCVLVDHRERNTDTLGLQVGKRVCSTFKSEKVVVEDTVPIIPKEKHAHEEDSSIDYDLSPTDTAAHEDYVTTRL
Experiment [6] has the same target. Briefly: blockers of DAMGO-evoked TRPC4 calcium flux – cell-based, second round, Fluo4, HEK293 TRPC4beta/mu-opioid, 1 µM, confirmation (AID 2637;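 active = calcium signal ratio cut to more than 3 SD under the fully stimulated control mean yet still positive, in both repeats and the primary screen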). To be noted: at 1 µM; stronger effect = higher value.
Experiment [7] shares this target. Put plainly: calcium entry via TRPC4 opening agents – cell-based, HEK293 TRPC4/mu-opioid, Fluo-4 calcium, dose response (AID 434937;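 active = primary screen activator hit with a dose response curve and TRPC4 channel activation at any tested dose; inactive = no activation, no dose response, or not a primary hit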).
For experiment [8] the target is unchanged. Briefly: potentiation of DAMGO-evoked TRPC4 calcium signal – cell-based, HEK293 TRPC4/mu-opioid, Fluo-4 calcium, EC20 DAMGO, dose response (AID 434941;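 active = earlier screen potentiator hit that boosts the TRPC4 ion channel at some dose, with a dose response; inactive = no potentiation, no dose response, or not a prior hit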;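 note: calcium entry triggered by an EC20 dose of DAMGO at the co-expressed mu-opioid receptor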).
Experiment [9] has the same target. Put plainly: block of DAMGO-driven TRPC4 calcium entry – cell-based, HEK293 TRPC4/mu-opioid, Fluo-4 calcium, dose response (AID 434942).
For experiment [10], the target named is Short transient receptor potential channel 6 (Mus musculus) (UniProt Q61143). Put plainly: TRPC6 blockade by TRPC4 inhibitor hits – cell-based, HEK293, membrane potential dye, duplicate, selectivity assay for TRPC4 inhibitor project, confirmation (AID 434948;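 active = active in primary screen and both duplicates, each dropping signal beyond three positive-control SD with fluorescence still positive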). To be noted: HEK293 TRPC6, membrane potential dye fluorescence, at 10 µM, stimulated with maximal-effect acetylcholine; stronger effect = higher value.
Sequence of Short transient receptor potential channel 6 (Mus musculus) (Q61143 whole entry, looked up): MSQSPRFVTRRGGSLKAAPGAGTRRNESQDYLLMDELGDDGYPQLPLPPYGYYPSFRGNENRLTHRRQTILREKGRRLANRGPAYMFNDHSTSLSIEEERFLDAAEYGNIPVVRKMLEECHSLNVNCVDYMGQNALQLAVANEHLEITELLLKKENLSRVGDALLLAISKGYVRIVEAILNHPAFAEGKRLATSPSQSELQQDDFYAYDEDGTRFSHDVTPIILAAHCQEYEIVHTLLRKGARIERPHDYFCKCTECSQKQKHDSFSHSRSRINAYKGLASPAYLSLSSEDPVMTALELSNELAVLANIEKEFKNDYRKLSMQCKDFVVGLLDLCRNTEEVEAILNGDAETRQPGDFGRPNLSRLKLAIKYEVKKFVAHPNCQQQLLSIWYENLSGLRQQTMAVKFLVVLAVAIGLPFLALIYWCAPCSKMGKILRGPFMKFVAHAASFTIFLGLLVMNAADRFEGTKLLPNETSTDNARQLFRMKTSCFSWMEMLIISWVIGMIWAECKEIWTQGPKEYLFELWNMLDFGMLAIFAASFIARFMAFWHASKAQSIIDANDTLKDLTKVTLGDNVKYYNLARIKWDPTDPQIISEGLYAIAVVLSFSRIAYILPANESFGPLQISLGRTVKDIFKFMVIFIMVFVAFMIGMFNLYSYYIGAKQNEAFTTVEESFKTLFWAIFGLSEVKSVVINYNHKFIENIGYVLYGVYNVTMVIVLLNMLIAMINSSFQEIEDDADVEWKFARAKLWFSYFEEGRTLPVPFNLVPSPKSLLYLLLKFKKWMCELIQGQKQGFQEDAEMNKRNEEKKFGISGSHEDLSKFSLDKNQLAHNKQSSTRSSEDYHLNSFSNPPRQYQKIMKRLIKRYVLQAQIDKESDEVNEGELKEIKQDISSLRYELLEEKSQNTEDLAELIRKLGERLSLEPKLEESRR

Experiment [11] has the same target. Put plainly: TRPC6 opening by TRPC4 activator hits – cell-based, HEK293, membrane potential dye, duplicate, selectivity assay for TRPC4 activator project, confirmation (AID 434950;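 active = membrane potential signal rise above negative control mean plus 3 SD in both duplicates, also active in the earlier TRPC4 screen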;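 for activation: 0% = buffer only wells and 100% = acetylcholine maximal-effect wells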). To be noted: HEK293 TRPC6, membrane potential fluorescence, at 10 µM; activation: stronger effect = higher value; outcome: activation.
The target is the same in experiment [12]. Briefly: positive modulators of mouse TRPC6 channel – HEK293 cells, membrane potential dye, duplicate, selectivity assay for TRPC4 potentiator project, confirmation (AID 434952;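 active = compound raising the membrane signal above positive-control mean plus 3 SD in both repeats, and a primary screen hit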). To be noted: HEK293 TRPC6, membrane potential dye fluorescence, at 10 µM, maximal acetylcholine added after compound; stronger effect = higher value.
For experiment [13], the target named is Short transient receptor potential channel 4 (Mus musculus) (UniProt Q9QUQ5). Briefly: calcium flux activators in TRPC4/5HT1a cells, counter-screen for TRPC4 activator project, cell-based, second counter screen, HEK293 TRPC4/5HT1a, Fluo-4 (AID 434977;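 active = calcium signal rise above buffer-control mean plus 5 SD in both duplicates, and also a hit in the primary screen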;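 for activation: plate controls were assay buffer for no effect and maximal serotonin response for full effect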). To be noted: Fluo-4 calcium flux, at 10 µM; stronger effect = higher value.
Experiment [14] is described as follows: serotonin-gated TRPC4 signal block – cell-based, second counter screen, HEK293 TRPC4/5HT1a, Fluo-4, counter-screen for TRPC4 inhibitor project, confirmation (AID 434978;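 active = primary screen active whose calcium signal fell more than 3 SD beyond the full-serotonin control mean in both duplicate plates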;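 note: serotonin given first at submaximal then at maximal dose after compound preincubation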). To be noted: Fluo-4 calcium flux, at 10 µM, serotonin added to trigger calcium flux; stronger effect = higher value. Background: Counterscreens check selectivity or assay interference.
In experiment [15] the test system is TRPC4 (mouse), co-expressed with 5HT1a in HEK293. Briefly: enhancement of serotonin-evoked TRPC4 response – cell-based, second counter screen, HEK293 TRPC4/5HT1a, Fluo-4, counter-screen for TRPC4 potentiator project, confirmation (AID 434979;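 active = signal rise over 3 SD above mean of control wells given weak agonist, in both repeats and first screen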). To be noted: Fluo-4 calcium flux, at 10 µM, serotonin added at its EC20 dose; stronger effect = higher value.
Experiment [16] is described as follows: nonspecific calcium rise without TRPC4 – cell-based, HEK293 mu-opioid receptor line, counter-screen for TRPC4 activator project, confirmation (AID 449723;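 active = hit in primary screen, with calcium signal over 5 SD above buffer well mean in both duplicates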;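 note: counter screen cells carry the mu-opioid receptor alone and lack TRPC4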). To be noted: HEK293 mu-opioid cells, Fluo-4 calcium fluorescence, at 10 µM; stronger effect = higher value.
Experiment [17] can be described thus: nonspecific potentiation of DAMGO calcium response – cell-based, HEK293 mu-opioid receptor line, counter-screen for TRPC4 allosteric potentiator project, confirmation (AID 449724;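 active = calcium signal rise more than 3 SD above the low-dose agonist control mean, in both duplicate plates and the primary screen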;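 note: HEK293 cells carrying mu-opioid receptor only with no TRPC4 channel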). To be noted: HEK293 mu-opioid receptor cells, Fluo-4 calcium flux, at 10 µM, compound added before EC20 DAMGO stimulus; stronger effect = higher value.

For part of these data: Measured potencies and affinities stand elsewhere. Calls of active or inactive are those of the source.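 Rule for the calls, unless noted: active = primary screen inhibitor hit that blocks the TRPC4 channel at some tested dose, yielding a dose curve; inactive = the rest.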

The term inhibition denotes the relative decrease from the control value, in per cent.

Regarding `CCN(CC)CCN(Cc1cc2cc3c(cc2[nH]c1=O)OCCO3)C(=O)NC1CCCCC1`, the outcome in [1], in [2], in experiment [3], in experiment [4], in experiment [5] and in [6] was inactive. For the same compound, the outcome in [7], in [8], in experiment [9], in experiment [10], in [11] and in experiment [12] was inactive. Moreover, the result in experiment [13], in experiment [14], in experiment [15], in experiment [16] and in [17] was inactive.
`CSc1ncccc1C(=O)OCC(=O)N(CC(C)C)c1c(N)n(Cc2ccccc2)c(=O)[nH]c1=O`: the result in experiment [1], in [2], in [3], in experiment [4], in experiment [5] and in experiment [6] was inactive. The outcome in experiment [7], in experiment [8], in [9], in experiment [10], in experiment [11] and in [12] was inactive. In addition, the result in experiment [13], in [14], in experiment [15], in experiment [16] and in experiment [17] was inactive.
`CCN1CCN(c2ccc(S(=O)(=O)N3CCCCC3)cc2NC(=O)c2cc3ccccc3o2)CC1`: the outcome in experiment [1], in [2], in experiment [3], in experiment [5], in [6] and in experiment [7] was inactive. In addition, the result in [8], in experiment [9], in [10], in experiment [11], in experiment [12] and in experiment [13] was inactive. Further, the result in [14], in experiment [16] and in experiment [17] was inactive. The potentiation in experiment [4] is 27% (active); in experiment [15] it was 24.6% (active).
As to `CCN1CCN(c2c(Cl)cccc2NC(=O)c2cccs2)CC1`, the result in experiment [1], in experiment [2], in [4], in experiment [5], in experiment [6] and in experiment [7] was inactive. For the same compound, the outcome in experiment [8], in experiment [9], in experiment [10], in experiment [11], in experiment [12] and in [13] was inactive. For the same compound, the result in experiment [14], in experiment [16] and in [17] was inactive. Further, the values for the potentiation in experiment [3] and in [15] were 14% (active) and 20.9% (active), respectively.
Take `Cc1n[nH]c(C)c1Cc1c(F)cccc1Cl`: the outcome in experiment [1], in experiment [2], in experiment [3], in [4], in experiment [6] and in [7] was inactive. Besides, the result in experiment [8], in experiment [9], in experiment [10], in [11], in experiment [12] and in [13] was inactive. Moreover, the outcome in [14], in experiment [15], in experiment [16] and in experiment [17] was inactive. In addition, the inhibition in [5] is 94% (active).
In the case of `Clc1ccc2[nH]c3c(c2c1)CNCC3`, the outcome in experiment [1], in experiment [2], in experiment [5], in experiment [6], in [7] and in [8] was inactive. Moreover, the outcome in experiment [9], in experiment [10], in experiment [11], in [12], in experiment [13] and in experiment [14] was inactive. Also, the result in experiment [15], in experiment [16] and in [17] was inactive. Besides, the potentiation in [3] is 10% (active); in experiment [4], 12% (active).
On to `CCCCCCc1cc2cc(-c3nnc(-c4cc(OC)c(OC)c(OC)c4)o3)c(=O)oc2cc1O`, for which the outcome in [1], in experiment [2], in experiment [3], in experiment [5], in experiment [6] and in experiment [7] was inactive. Further, the result in [8], in experiment [9], in experiment [10], in [11], in experiment [12] and in [13] was inactive. Besides, the result in [14] and in experiment [16] was inactive. Moreover, the potentiation is 37% (active) in experiment [4] and 16.1% (active) in experiment [15]. The activation in [17] was 4130% (active).
Consider `O=C1Cc2ccccc2Sc2c(OCCN3CCCCC3)cccc21`, for which the result in experiment [1], in experiment [2], in experiment [3], in [4], in experiment [5] and in experiment [6] was inactive. The outcome in experiment [7], in experiment [8], in [9], in [10], in [11] and in [12] was inactive. Moreover, the outcome in experiment [13], in experiment [14], in [15], in experiment [16] and in [17] was inactive.
Take `CCOc1cc(S(=O)(=O)N2CCN(C(=O)c3ccco3)CC2)ccc1F`: the result in experiment [1], in [2], in experiment [3], in experiment [5], in experiment [6] and in experiment [7] was inactive. In addition, the outcome in experiment [8], in [9], in experiment [10], in experiment [11], in experiment [12] and in [13] was inactive. Also, the outcome in experiment [14], in [16] and in [17] was inactive. Moreover, the potentiation in [4] is 12% (active); in [15], 32% (active).
On to `COc1ccc(C(=O)OCCc2sc[n+](CC(=O)c3ccccc3)c2C)cc1`, for which the outcome in [1], in experiment [2], in experiment [3], in [4], in [5] and in [6] was inactive. Also, the result in experiment [7], in experiment [8], in experiment [9], in experiment [11], in experiment [12] and in experiment [13] was inactive. Also, the outcome in experiment [14], in [15], in experiment [16] and in experiment [17] was inactive. Moreover, the inhibition in experiment [10] was 43% (active).
`O=C(C[n+]1cc(-c2ccc(Br)cc2)n2c1CCCCC2)c1ccccc1`: the outcome in experiment [1], in experiment [2], in experiment [3], in [4], in experiment [5] and in [6] was inactive. The outcome in [7], in experiment [8], in experiment [9], in [10], in experiment [11] and in experiment [12] was inactive. Also, the result in experiment [13], in experiment [14], in experiment [15], in experiment [16] and in [17] was inactive.
Take `COc1cc2c(C(=O)N3CCN(C)CC3)c(CSc3ccccc3)n(C)c2cc1Br`: the result in [1], in [2], in experiment [3], in experiment [5], in [6] and in experiment [7] was inactive. Also, the result in [8], in [9], in experiment [10], in experiment [11], in [12] and in [13] was inactive. For the same compound, the outcome in experiment [14], in [16] and in experiment [17] was inactive. In addition, the potentiation in [4] is 25% (active); in experiment [15], 10.5% (active).
For `O=C(CC1CCCCC1)c1c(O)c2ccccc2oc1=O`, the activation in experiment [1] is 151% (active); in [11], 33.5% (active); in experiment [13], 62.5% (active); in experiment [16] it was 30.8% (active). In addition, the outcome in [2], in experiment [3], in experiment [4], in experiment [5], in experiment [6] and in [7] was inactive. The result in [8], in experiment [9], in experiment [10], in experiment [12], in experiment [14] and in experiment [15] was inactive. Besides, the outcome in [17] was inactive.
`Cc1cc(Br)cc(C)c1OCCCCN(C)C`: the result in experiment [1], in [2], in [4], in experiment [5], in experiment [6] and in [7] was inactive. The result in [8], in [9], in [10], in experiment [11], in experiment [12] and in experiment [13] was inactive. Besides, the result in [14], in experiment [16] and in experiment [17] was inactive. The results for the potentiation in experiment [3] and in experiment [15] were 23% (active) and 23.5% (active), respectively.
As for `O=C(COc1ccccc1)NC1CCCCCCC1`, the outcome in [1], in experiment [2], in experiment [5], in experiment [6], in [7] and in experiment [8] was inactive. Also, the result in experiment [9], in [10], in [11], in experiment [12], in experiment [13] and in experiment [14] was inactive. For the same compound, the result in experiment [16] and in [17] was inactive. The figures for the potentiation in experiment [3], in experiment [4] and in experiment [15] were 9% (active), 33% (active) and 40.7% (active), respectively.
